# Out of some 2,500 compounds screened, about 1,100 (44%) were called active. So high a share suggests a set chosen from earlier hits. Some of the results follow. A number with no mark means an inactive call.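 The calls were made as follows: active = inhibition above 50% at 4 µM in the single-point screen; inactive = inhibition of 50% or less.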
# Assay: blockers of TNF-a NF-kB luciferase induction – cell-based, HEK293T NF-kB-Luc, luminescence, selectivity assay for NOD1/NOD2 signaling inhibitor project, primary screen (AID 1852)
# Settings: TNF-a induced, 14 h, at 4 µM, stronger effect = higher value
row,SMILES,inhibition
1,OCCCNc1ncnc2scc(-c3ccc(Cl)cc3)c12,78.5% (active)
2,CCC(=O)NC(c1cccs1)c1cc([N+](=O)[O-])c2cccnc2c1O (stereo not drawn),86.2% (active)
3,CC(C)Cc1ccc(S(=O)(=O)Nc2ccccn2)cc1,15.7%
4,CN(c1ccccc1)S(=O)(=O)c1ccc(C(=O)Nc2nnc(-c3ccc(F)cc3)o2)cc1,95% (active)
5,Cn1c2c(c(=O)n(C)c1=O)C(C(F)(F)F)(C(F)(F)F)N=C(c1ccc(Cl)cc1)N2,73.2% (active)
6,COc1ccc2c(c1)-c1c(ssc1=S)C(C)(C)N2,92.8% (active)
7,COC(=O)c1ccc2nc(Nc3nc4ccc(F)cc4s3)sc2c1,0%
8,COc1cccc(/C=N/NC(=O)c2ccc(-c3ccccc3)cc2)c1O,70% (active)
9,O=[N+]([O-])c1cc(/C=N/Nc2nc3ccccc3[nH]2)c(O)cc1O,66.5% (active)
10,CC[n+]1cc(C)ccc1/C=C/c1ccc(N(C)C)cc1,57.1% (active)
11,O=C(Nc1ccccc1C(=O)O)c1cc(S(=O)(=O)N2CCCCC2)c(Cl)cc1Cl,61% (active)
12,O=C(CN1C(=O)c2cccnc2Oc2ccc(Cl)cc21)NCCCc1ccccc1,12%
13,Clc1ccccc1Cc1noc(CN2CCN(c3cnccn3)CC2)n1,7.7%
14,O=C(Nc1ccc(F)cc1)Nc1ccc(N2CCCC2)c(S(=O)(=O)Nc2ccccc2Cl)c1,35.1%
15,CCOc1ccccc1C(=O)N1CCN(C(c2ccccc2)c2ccccc2)CC1,22.1%
16,O=C(Nc1ccc(S(=O)(=O)Nc2ccc(F)cc2)cc1)c1ccc(CN2CCOCC2)cc1,61.1% (active)
17,COC(CN(C(=O)CCl)C(C(=O)NC1CCCC(C)C1C)c1ccc(C)cc1)OC (stereo not drawn),15.4%
18,COc1cc(C)ccc1OCCCOc1ccccc1Cl,90.6% (active)
19,Cc1cc(C)cc(OCC(=O)OC/C(O)=C(\C#N)c2nc3ccccc3[nH]2)c1,103% (active)
20,Cc1ccc(NC(=O)CN(c2ccc(Cl)cc2)S(=O)(=O)c2cc([N+](=O)[O-])ccc2Cl)c(C)c1,-17.7%
21,COC(=O)Cc1[nH]n(-c2nc3ccccc3s2)c(=O)c1C(C)=Nc1ccc(C)cc1,55.7% (active)
22,COc1ccccc1N(C)S(=O)(=O)c1ccc(C(=O)Nc2ccc(N3CCOCC3)cc2)cc1,35.4%
23,O=C(CN1C(=O)c2ccccc2S1(=O)=O)c1ccc2c(c1)OCCO2,95% (active)
24,COc1ccccc1C(=O)Nc1nc2ccccc2[nH]1,82.8% (active)

row,SMILES,inhibition
1,O=[N+]([O-])c1ccc(O)c(/C=N\N=C2c3ccccc3-c3ccccc32)c1,77% (active)
2,CS(=O)(=O)c1ccc(Sc2nc3ccccc3s2)c([N+](=O)[O-])c1,-1.5%
3,O=C(CSC1=NNC(c2ccccn2)S1)Nc1ccccc1 (stereo not drawn),50.1% (active)
4,C/C(=N\NC(=O)c1cccc2ccccc12)c1ccccn1,103% (active)
5,COC(=O)c1scc(S(=O)(=O)C(C)C)c1N/N=C(\C#N)C(=O)c1ccc(Cl)cc1,27.4%
6,CC(=O)NC(c1cccc([N+](=O)[O-])c1)c1ccc2cccnc2c1O (stereo not drawn),70.9% (active)
7,COc1ccc(Cl)cc1/C=C/c1ccc2cccc(O)c2n1,47.4%
8,Cc1ccc(/C=C2/SC(=S)N(CCCC(=O)Nc3ccc(O)cc3)C2=O)cc1,-26%
9,CCn1nc(C)c(CNC(=O)c2ccc(OC3CCN(Cc4ccccn4)CC3)cc2)c1C,50.2% (active)
10,O=c1cc(-c2ccccc2Cl)oc2c(NS(=O)(=O)c3cc(Cl)cc(Cl)c3O)ccc(O)c12,82.6% (active)
11,NC(=O)c1nsc(C(=O)N(c2ccccc2F)C(C(=O)NCc2ccc(F)cc2)c2ccc(O)cc2)c1N (stereo not drawn),69.7% (active)
12,COc1cc(/C=C2\SC(N3CCC(C)CC3)=NC2=O)ccc1O,1.4%
13,COc1ccc(Br)cc1/C=C/C(=O)c1ccc(NC(C)=O)cc1,94.8% (active)
14,O=C(CSc1nnc2ccc3ccccc3n12)N1CCOCC1,-57.3%
15,O=C(OCn1ncc(Cl)c(Cl)c1=O)c1cccc(C(F)(F)F)c1,43%
16,COc1cc(OC)cc(-c2nnc(NC(=O)c3ccc4c(c3)OCCO4)o2)c1,105% (active)
17,CCN1/C(=C/c2cc[n+](C)cc2)C=Cc2cc(C)ccc21,66% (active)
18,Cc1ccc2c(C)ccc(O)c2n1,-70.6%
19,Cc1c(C(=O)Nc2nonc2-c2ccc(F)cc2)oc2ccc(F)cc12,77.4% (active)
20,CCN1/C(=C\c2ccc3cc(C)ccc3[n+]2CC)Sc2cc(C)c(C)cc21,65.4% (active)
21,Cc1ccc(C2=NN(C(=O)CCl)C(c3cccs3)C2)o1 (stereo not drawn),43.6%
22,COC(=O)CCn1nnc(-c2ccc(C(C)C)cc2)n1,71.7% (active)
23,C(=N\Nc1nc2ccccc2s1)/c1ccccn1,105% (active)
24,O=C(O)c1ccc(N/N=C/c2ccc3nccnc3c2)cc1,48.6%

row,SMILES,inhibition
1,O=[N+]([O-])c1ccc(Oc2ccc(F)cc2Br)c2ccncc12,66.6% (active)
2,O=[N+]([O-])c1ccc(Sc2nccn2Cc2ccccc2)c([N+](=O)[O-])c1,-0.6%
3,COCCn1c(C)cc(C(=O)CSc2ncnc3sc4c(c23)CCC4)c1C,14.2%
4,Oc1cccc2ccc(/C=C/c3ccccc3Br)nc12,51.4% (active)
5,O=C(COc1ccc(Cl)cc1)Nc1nc(-c2ccncc2)cs1,20.3%
6,COc1ccc(NS(=O)(=O)c2ccc(-c3coc(C)n3)cc2)cc1OC,47.8%
7,COc1ccc(-c2cc(C(F)(F)F)nc(S(=O)(=O)CCCC(=O)Nc3cccnc3Cl)n2)cc1OC,88.1% (active)
8,O=C(Nc1cccc(S(=O)(=O)N2CCCCC2)c1)Nc1ccc(Cl)cc1Cl,-29.7%
9,O=C(Nc1ccc(N2CCN(C(=O)c3ccccc3F)CC2)cc1)c1cncc(Br)c1,72.9% (active)
10,COc1cccc(N=Nc2ccc(O)c3ncccc23)c1,61% (active)
11,Brc1cccc(CSc2nnc(-c3ccncc3)o2)c1,44.3%
12,O=c1c(Br)c(Br)cnn1-c1ccccc1,90.8% (active)
13,CC(C)(C)c1ccc(-c2noc(CCC(N)=O)n2)cc1,73.6% (active)
14,CCCc1nc(SCC(=O)N2CCC(Cc3ccccc3)CC2)c2c(=O)n(C)c(=O)n(C)c2n1,-11.3%
15,COc1ccc(NC(=O)CN(C)C(=O)c2ccccc2OC)cc1,-11.8%
16,Cc1ccc(S(=O)(=O)N(C)C)cc1NC(=O)COC(=O)/C=C/c1cnc2ccccc2n1,12%
17,CCC(C)Cn1c(C(C)C)nc2ccccc21 (stereo not drawn),-3%
18,O=C(c1ccccc1)N1CCSc2sccc2C1=O,52.7% (active)
19,O=C(Nc1ccc(N2CCN(C(=O)c3ccccc3)CC2)c(Cl)c1)c1ccc(Br)o1,67.5% (active)
20,Cn1cccc1-c1cc(C(=O)N/N=C/c2cc(Br)ccc2O)[nH]n1,60.4% (active)
21,Cc1ccc(C(=O)N2CCN(c3ccc(F)cc3)CC2)cc1S(=O)(=O)N1CCCCC1,43.8%
22,O=C(NC1CCCC1)c1sc(=S)n2c1[nH]c(=O)c1ccccc12,72.6% (active)
23,Cc1ccccc1Nc1nc(N)nc(CCl)n1,24.8%
24,Cc1nc2ccc(NS(=O)(=O)c3ccc(F)c(C)c3)cc2[nH]1,42.8%

row,SMILES,inhibition
1,Cc1ccc(C(C)C)c(OCc2ccc(C(=O)N/N=C/c3cccc(O)c3O)cc2)c1,17.2%
2,Cc1ccc(NC(=O)CCC(=O)N/N=C/c2ccccc2O)cc1,58.1% (active)
3,CC1=NN(c2ccc(Cl)cc2)C(=O)C1C(c1ccccc1O)c1c(C)[nH]n(-c2ccc(Cl)cc2)c1=O (stereo not drawn),-30.7%
4,CC(C)(C)C1CCC2(CC1)C(C#N)=C(SCC(=O)Nc1ccccc1)NC(=O)C2C#N (stereo not drawn),79% (active)
5,CCS(=O)(=O)c1ncc(Cl)c(C(=O)Nc2ccc(C)cc2)n1,99.2% (active)
6,COc1cccc(-n2nc(C#N)c(Cl)cc2=O)c1,45.7%
7,CC(=O)c1cn(CCOc2ccccc2C)c2ccccc12,46.6%
8,Cc1cc(C(=O)NC2CCCc3c2cnn3-c2cccc(C)c2C)n(C)n1 (stereo not drawn),56.4% (active)
9,c1ccc(CNc2ncnc3ccccc23)cc1,65.6% (active)
10,COc1ccc(-n2nc3c(c2NC(=O)CCl)CSC3)cc1,-4.5%
11,Cc1ccc(OCc2cc(C(=O)NC3CCCCC3)no2)cn1,46%
12,O=C(c1[nH]nc2c1CCc1ccccc1-2)N1CCN(Cc2ccc3c(c2)OCO3)CC1,45.6%
13,CCn1c(/C=C/c2cc(Br)ccc2O)nc2ccccc2c1=O,-6.3%
14,N#C/C(=C(/O)Cc1cccc2ccccc12)c1nc2ccccc2s1,74.8% (active)
15,CC1=C(CO)C(=O)OC([C@@H](C)C2CC[C@H]3C4C[C@H]5O[C@]56[C@@H](O)C=CC(=O)[C@]6(C)C4CC[C@]23C)C1 (stereo partly drawn),89.9% (active)
16,Cc1nc(N2CCN(c3ccccn3)CC2)c2c(C)c(C(=O)N3CCN(c4ccc(F)cc4)CC3)sc2n1,-51.2%
17,CCC(C)[C@@H](NC(=O)OC(C)(C)C)c1nnc(S(=O)(=O)Cc2cccc(C)c2)o1 (stereo partly drawn),45.7%
18,Cc1ccc(NC(=O)Nc2cccc([N+](=O)[O-])c2)cc1F,-50.5%
19,CCCCc1nc(N2CCN(C(=O)c3ccco3)CC2)c(C#N)c2c1CCCC2,29.5%
20,Cc1ccc(NS(=O)(=O)c2sc3ccc(Cl)cc3c2C)cc1,9.4%
21,COc1cccc(Nc2nc3ccccc3nc2NS(=O)(=O)c2cccs2)c1,7.5%
